Among the data in PubChem BioAssay are z-score values, retold here.

Active and inactive are the calls of the source.

The nature of the experiment: PSAC antagonists in infected red cells, primary screen, cell-based, P. falciparum Indochina, OD700, 18 h (AID 1157). The settings on record: P. falciparum Indochina infected erythrocytes, osmotic lysis OD700, 18 h; higher = more signal, called active from +8 up or from −8 down.
On to `COc1ccc(C#Cc2ccc3c(c2)[C@]2(C(=O)N3)[C@H](C(=O)N3CCN(c4ncccn4)CC3)[C@H]3C(=O)O[C@H](c4ccccc4)[C@H](c4ccccc4)N3[C@@H]2c2ccc(O)cc2)cc1`, for which the z-score was 0.686 (inactive). Consider `CCCC[C@H]1C[C@@H]1[C@@H]1N(P(=O)(c2ccccc2)c2ccccc2)[C@](CO)(c2ccccc2)CC12CC2`, for which the z-score was 0.985 (inactive). Next, `O=C(N1CCCCC1)[C@]1(CCS(=O)(=O)c2ccccc2)N=C(c2ccc(OCCCO)cc2)O[C@@H]1c1ccccc1`: -0.192 (inactive). Next, `OCCCc1cc[n+](Cc2cccc(OC(F)(F)F)c2)cc1`: 0.916 (inactive); `COc1ccc([Si](C)(C)[C@H]2[C@H](CC(=O)N3CCC[C@H]3CO)O[C@@]3(C(=O)N(Cc4cccc(N5CCC5=O)c4)c4ccccc43)[C@@H]2C)cc1`: 0.696 (inactive); `CCCNC(=O)[C@@]1(c2ccc([N+](=O)[O-])cc2)CC(=O)N(CC23CC4CC(CC(C4)C2)C3)[C@@H]1c1ccc(CO)cc1I`: 1.87 (inactive).

As to `CCCNC(=O)[C@@]1(C)c2ccccc2C(=O)N(Cc2cc(F)cc(C(F)(F)F)c2)[C@H]1c1ccc(CO)cc1`, the z-score is 0.644 (inactive). For `C=C[C@H](C)[C@H](OC(=O)Nc1ccc(OC)cc1)c1ccc(O)c2ccccc12` the value was -0.187 (inactive). For `O=c1cccc(-c2ccccc2)o1` the value was 0.611 (inactive); for `CC1CC/C=C\[C@H]2OC34C=CCN(Cn5nnc6ccccc65)C(=O)[C@H]3N(CCCO)C(=O)[C@@H]4C2C(=O)O1` (stereo not given in full), 0.554 (inactive); for `COc1ccc(C#Cc2ccc3c(c2)[C@]2(C(=O)N3)[C@H](c3ccc(OCCO)cc3)N3[C@H](c4ccccc4)[C@H](c4ccccc4)OC(=O)[C@H]3[C@@H]2C(=O)Nc2nc3ccccc3s2)cc1`, 1.94 (inactive). Next, `C=C(C(=O)CC[C@H](OC(=O)c1cccnc1)c1ccccc1OCCO)C(C)C`: 0.381 (inactive); `C=CC[C@@]1(C(=O)NCCN2CCOCC2)N=C(c2ccc(OCCCO)cc2)O[C@@H]1c1ccccc1CN=[N+]=[N-]`: 0.203 (inactive); `C=CCOC(=O)[C@H]1[C@@H]2C(=O)O[C@@H](c3ccccc3)[C@@H](c3ccccc3)N2[C@@H](c2ccc(OCCOC(=O)[C@@H]3C[C@@H]4C(=O)NCC(=O)N4[C@@H]3c3ccc(O)cc3)cc2)[C@]12C(=O)Nc1ccc(I)cc12`: 0.816 (inactive). As for `CCOC(=O)C[C@H]1[C@H](OC(=O)c2ccc(C(=O)c3ccccc3)cc2)[C@@H](NC(=O)c2ccc3ccccc3n2)c2cc(OCCCO)ccc2N1C(=O)c1ccc2ccccc2n1`, the z-score was 0.579 (inactive). For `C=CCC(OC(C)=O)[C@@H]1[C@@H](N(Cc2ccc(-c3cccc(C(F)(F)F)c3)o2)C(=O)Cc2ccc(OC)cc2)c2cc(OCCCO)ccc2N1C(=O)Cc1ccc(OC)cc1` (stereo not given in full) the value was -0.176 (inactive). Regarding `C=CCC(OC(C)=O)[C@@H]1[C@@H](N(Cc2ccc(-c3ccccc3)cc2)C(=O)c2ccc(C)cc2)c2cc(OCCCO)ccc2N1C(=O)Cc1ccc(OC)cc1` (stereo not given in full), the z-score was -1.43 (inactive). Regarding `C=C(COC)C(=O)CC[C@@H](OC(=O)c1ccccc1-c1ccccc1C(=O)O)c1ccc(CO)o1`, the z-score was 0.698 (inactive). For the compound `CN(C)CCCC[C@@H]1NC(=O)[C@@H]2C[C@H](C(=O)NCCCCCN)[C@H](c3ccc(O)cc3)N2C1=O`, the z-score is -0.0676 (inactive). For `CN(C)CCCN1C(=O)[C@@]2(c3ccc([N+](=O)[O-])cc3)CC(=O)N(C3CCCCC3)[C@@H]2c2ccc(CO)cc21`, the z-score was -1.73 (inactive). Next, `O=C1C2C=CC(C(O)c3cccc4ccccc34)N(n3cnnc3)C2C(=O)N1Cc1ccccc1` (stereo not given): 0.339 (inactive); `COCCCNC(=O)[C@]1(Cc2ccccc2N=[N+]=[N-])N=C(c2ccc(OCCCO)cc2)O[C@@H]1c1ccccc1CN=[N+]=[N-]`: 2.71 (inactive); `C=C(COC)C(=O)CC[C@H](OC(=O)c1cccnc1)c1ccccc1OCCO`: 0.307 (inactive). On to `CCOC(=O)N1C(c2ccc(OCCCO)cc2)=NC(C(=O)OC)N1C(=O)OCC` (stereo not given), for which the z-score is -1.07 (inactive). For `C=CCOC(=O)[C@H]1[C@@H]2C(=O)O[C@@H](c3ccccc3)[C@@H](c3ccccc3)N2[C@@H](c2ccc(OCCOC(=O)[C@H]3C[C@H]4C(=O)N[C@@H](CCCC[N+](C)(C)C)C(=O)N4[C@H]3c3ccc(O)cc3)cc2)[C@]12C(=O)Nc1ccccc12` the value was -1.95 (inactive). Next, `CC(C)N1C(=O)c2ccccc2[C@](C)(C(=O)NCCCN(C)C)[C@@H]1c1ccc(CO)cc1`: 0.4 (inactive). In the case of `C=CCC(OC(C)=O)[C@@H]1[C@@H](N(Cc2ccc(-c3ccccc3)cc2)C(=O)c2ccc(C)cc2)c2cc(OCCCO)ccc2N1C(=O)c1ccc2ccccc2n1` (stereo not given in full), the z-score was -1.06 (inactive). Next, `COC(=O)[C@@]1(Cc2ccc(F)cc2)[C@H]2c3cc(C(=O)N4CCCC4)n(Cc4ccc(Cl)c(C(F)(F)F)c4)c3C[C@H]2CN1C(=O)c1ccccc1`: 1.21 (inactive). For `COCCCNC(=O)[C@@]1(Cc2ccccc2I)c2ccccc2C(=O)N(Cc2ccccc2)[C@H]1c1ccc(CO)cc1` the value was 1.43 (inactive); for `CC(=O)NCCCC[C@@H]1NC(=O)[C@@H]2C[C@H](C(=O)NCc3ccc(F)cc3)[C@H](c3ccc(O)cc3)N2C1=O`, 0.277 (inactive). For `CCOC(=O)C1=CC[C@@H](c2cccc(Cl)c2)N(S(=O)(=O)c2ccc(C)cc2)[C@H]1c1ccc(C#N)cc1` the value was 0.729 (inactive); for `CCCNC(=O)[C@@]1(C)c2ccccc2C(=O)N(Cc2cc(C(F)(F)F)cc(C(F)(F)F)c2)[C@H]1c1ccc(CO)cc1`, -0.754 (inactive). Take `COC(=O)c1c2oc(c1C(=O)OC)C(=O)N[C@H](Cc1ccccc1)Cn1nncc1C1(CCCCC1)NC(=O)N[C@H](CO)CC2`: the z-score was 0.628 (inactive). For the compound `CN(C)CCCC[C@@H]1NC(=O)[C@@H]2C[C@H](C(=O)NCc3ccc(F)cc3)[C@H](c3cccc(OCCO)c3)N2C1=O`, the z-score was 0.546 (inactive). Next, `COc1ccc([Si](C)(C)[C@@H]2[C@@H](CCn3cc([C@H](O)c4ccccc4)nn3)O[C@]3(C(=O)N(C)c4ccccc43)[C@H]2C)cc1`: 0.325 (inactive).
